Efflux pump mplx: inhibitors of Candida efflux pumps in yeast, primary screen, S. cerevisiae, Nile Red, multiplex; S. cerevisiae Candida pump triplex; inhibition, % at 10 µM; actives 0.44% (n = 330,000);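 active means plate passing quality check with inhibition over a set limit, or well fluorescence over plate mean plus 4 SD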;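 further: Nile Red retained in pooled yeast measured as flow cytometry median fluorescence; higher means more Nile Red kept so more efflux inhibition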
Mot1-301 SUMO: yeast Mot1-301 growth rescue at high temperature, primary screen, SUMOylation pathway inhibitor project, S. cerevisiae, ATP luminescence, 38.5C | S. cerevisiae Mot1-301 growth rescue; percent above DMSO median, 100 means doubled | growth rescue, % at 18.8 µM | actives 1% (n = 320,000);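 active means every valid replicate shows activation above 250% relative to neutral control wells; inactive means the rest, any valid replicate at or below 250%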
SKN-1 block: suppressors of acrylamide-induced Pgst-4::GFP reporter in worms, primary screen, SKN-1 inhibitor project, whole organism, uHTS, GFP/RFP fluorescence ratio, strain VP596; AID 624304, 2012; inhibition, % at 21.8 µM; actives 0.49% (n = 360,000); C. elegans VP596 Pgst-4::GFP/RFP ratio, 24 h;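 active means interference check ratio from 0.5 to 1.5 plus GFP to RFP signal ratio inhibition reaching or exceeding a fixed threshold, cut at about 30% in these data, passing the limit was not always enough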
HGIII-sPLA2 inh: human group III sPLA2 inhibitors, primary screen, biochemical, QFRET, BODIPY PC-A2 liposome substrate; Group 3 secretory phospholipase A2 (Homo sapiens), Q9NZ20; QFRET BODIPY PC-A2 liposome hydrolysis, fluorescence; inhibition, % at 12.2 µM; actives 0.56% (n = 370,000);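 active means inhibition above mean plus 3 SD of compounds lying within the high and low control bounds, cut at about 19% in these data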
Target sequence (Q9NZ20 whole entry, looked up): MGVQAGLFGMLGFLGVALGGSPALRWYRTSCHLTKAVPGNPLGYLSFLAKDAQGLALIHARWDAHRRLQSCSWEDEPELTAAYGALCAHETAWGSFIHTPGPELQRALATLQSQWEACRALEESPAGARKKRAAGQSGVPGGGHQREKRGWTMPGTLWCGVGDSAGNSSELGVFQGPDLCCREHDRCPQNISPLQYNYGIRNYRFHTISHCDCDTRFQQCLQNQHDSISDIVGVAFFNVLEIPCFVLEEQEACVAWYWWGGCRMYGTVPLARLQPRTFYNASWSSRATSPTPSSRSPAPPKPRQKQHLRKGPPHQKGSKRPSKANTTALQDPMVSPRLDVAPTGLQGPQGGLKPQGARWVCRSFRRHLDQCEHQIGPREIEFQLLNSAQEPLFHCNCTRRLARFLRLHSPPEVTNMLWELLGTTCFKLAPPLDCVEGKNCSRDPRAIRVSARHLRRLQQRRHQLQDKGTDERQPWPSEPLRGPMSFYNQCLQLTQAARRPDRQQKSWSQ
sPLA2 confirm: human group III sPLA2 inhibitors, confirmation, biochemical, QFRET, triplicate; shares compounds with HGIII-sPLA2 inh; recombinant hGIII-sPLA2, BODIPY PC-A2 QFRET fluorescence; inhibition, % at 12.2 µM; actives 34% (n = 2,000); AID 743280, 2014;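 active means mean inhibition across triplicates above the hit cutoff set in the earlier primary screen, cut at about 19% in these data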
535nm interf: 535nm fluorescence optical interference, confirmation, artefact control for HGIII-sPLA2 inhibitor project, biochemical, QFRET; shares compounds with HGIII-sPLA2 inh; BODIPY FL product fluorescence interference; inhibition, % at 12.2 µM; actives 8.5% (n = 2,000);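 active means average inhibition above the solvent-only control mean plus 3 SD, cut at about 6% in these data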
535nm interf DR: 535nm fluorescence optical interference, dose response, artefact control for HGIII-sPLA2 inhibitor project, biochemical, QFRET; shares compounds with HGIII-sPLA2 inh; BODIPY FL product fluorescence interference, cell-free; IC50, µM; 240 tested, under 10 active;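 active means IC50 at or below 10 µM; inactive means IC50 above 10 µM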
Numbers stand for hits; 0 = inactive; - = not tested or not shown; ! = not active in a repeat. Sampled rows, rich in hits. Any-hit rate of the full collection: about 2.2%.

SMILES | Efflux pump mplx | Mot1-301 SUMO | SKN-1 block | HGIII-sPLA2 inh | sPLA2 confirm | 535nm interf | others
Cc1c(C(=O)NCc2ccc3c(c2)OCCO3)sc(=O)n1Cc1cccc(C(F)(F)F)c1 | - | - | 0 | 0 | - | -
O=P(Cc1cccc2ccccc12)(c1ccccc1)c1ccccc1 | - | - | 0 | 0 | - | -
COC(=O)C/C=C/[C@H](C)[C@@H](NC(=O)C(F)(F)F)c1ccccc1Br | - | - | - | 0 | - | -
N#CCC(=O)Nc1ccc(C(=O)OCC(=O)C23CC4CC(CC(C4)C2)C3)cc1 | 0 | 0 | 0 | 0 | - | -
S=c1[nH]nc(-c2ccccc2Br)n1Cc1ccccc1 | 0 | 0 | 0 | 26 | 0 | 0
CN(C)S(=O)(=O)c1cccc(NC(=S)N/N=C/c2cc(Br)ccc2O)c1 | 0 | 0 | 0 | 39 | 28 | 11
Cc1cccc2cc3ccccc3nc12 | 0 | 0 | 0 | 0 | - | -
O=C(COC(=O)c1ncc(Cl)c(Cl)c1Cl)Nc1cccnc1Cl | 0 | 0 | 0 | 20 | 0 | 0
CCCCn1c(-c2cccnc2)n[nH]c1=S | 0 | 0 | 0 | 22 | 0 | 0
C[C@H](CO)N1C[C@H](C)[C@@H](CN(C)Cc2ccccc2)OCCCC[C@H](C)Oc2ccc(N(C)C)cc2C1=O | - | - | 0 | 0 | - | -
CCOc1ccc(S(=O)(=O)/N=C(/Nc2ccc(OC)cc2)c2ccccc2)cc1 | 0 | 0 | 0 | 0 | - | -
O=C(CSc1nnnn1C1CCCCC1)Nc1ccccc1F | 0 | 0 | 0 | 0 | - | -
O=C(COC(=O)c1c(Cl)ccc(Cl)c1Cl)NCC1CCCO1 (configuration not stated) | 0 | 0 | 0 | 0 | - | -
COc1ccc(CNC(=O)CSc2nc3ccc(N)cc3s2)cc1 | 0 | 0 | 0 | 29 | 0 | 0
CC(C)Oc1ccc(CCC(=O)NNC(=O)CCC(=O)O)cc1 | 0 | 0 | 0 | 0 | - | -
COc1cccc(Nc2nc(C(N)C(C)C)cs2)n1 (configuration not stated) | - | - | 0 | 28 | 0 | 0
Cc1ccc(/C=C/C(=O)OCC(=O)Nc2cccc(S(=O)(=O)N(C)C)c2)o1 | 0 | 0 | 0 | 0 | - | -
Cc1cc(C)nc(N/N=C/c2cccc3ccccc23)n1 | 0 | 0 | 0 | 19 | 0 | 0
COc1ccc2c(c1)C1NC(=S)NC(C)(O2)C1C(=O)Nc1ccc(Cl)cc1 (configuration not stated) | 0 | 0 | 0 | 20 | 0 | 0
Cc1ccc(NC(=O)c2ccc(-n3cccn3)c([N+](=O)[O-])c2)cc1 | 0 | 0 | 0 | 0 | - | -
CC(C)(C)c1ccc(C#C[C@@H]2C=C[C@@H](O)[C@@H](COC(=O)Nc3ccccc3)O2)cc1 | - | - | - | 0 | - | -
CC(C)N(C(=S)NC1CC2CCC1C2)c1ccccc1 (configuration not stated) | 0 | 0 | 0 | 0 | - | -
CCOC(=O)c1nn(-c2ccc(C)cc2)c(C)c1C(C)=O | 0 | 0 | 0 | 0 | - | -
Nc1ccc(C(=O)Oc2ccc([N+](=O)[O-])cc2)cc1 | 0 | 0 | 0 | 23 | 0 | 0
COc1ccc(/C=N/NC(=O)c2ccc3c(c2)OCCO3)cc1[N+](=O)[O-] | 0 | 0 | 0 | 24.1 | 0 | 0
SMILES | Efflux pump mplx | Mot1-301 SUMO | SKN-1 block | HGIII-sPLA2 inh | sPLA2 confirm | 535nm interf | others
O=c1cc(-c2ccccc2)[nH]n1-c1nc2ccccc2[nH]1 | 0 | 0 | 0 | 19 | 0 | 0
Cc1ccc(S(=O)(=O)N2CCCC(N3CCOCC3)C2)cc1Cl (configuration not stated) | 0 | 0 | 0 | 19 | 0 | 0
CCC[C@H]1CN(c2ccccc2)C(=O)[C@@H]1CC(=O)NC | - | - | 0 | 0 | - | -
Cc1ccc(C(=O)C(OC(=O)c2cnccn2)c2ccccc2)cc1 (configuration not stated) | 0 | 0 | 0 | 0 | - | -
CC1CC(C)CN(C(=S)Nc2ccc3nc4n(c(=O)c3c2)CCCCC4)C1 (configuration not stated) | 0 | 0 | 0 | 0 | - | -
CCN(CC)C(=O)c1ncn2c1c(=O)[nH]c1ccccc12 | - | - | 0 | 20 | 0 | 0
N#Cc1c2c(c[nH]c1=O)CCN2Cc1ccccc1 | 0 | 0 | 0 | 20 | 0 | 0
OC[C@@H]1CN(Cc2ccncc2)C[C@H](n2cnc3c(N4CCOCC4)ncnc32)O1 | - | - | 0 | 0 | - | -
CN(C)c1cccc(C(=O)NNC(=S)NC2CC3CCC2C3)c1 (configuration not stated) | 0 | 0 | 0 | 20 | 25 | 0
CCOC(=O)[C@H]1[C@H]2COc3cc(OC)ccc3[C@@H]2N2C(=O)c3cc(OC)ccc3NC(=O)[C@@]12C | 0 | 0 | 0 | 26 | 0 | 0
CC(C)C[C@H]1CN(CCCC[C@@H]2CNC(=O)C(=O)N2Cc2ccccc2)C(=O)C(=O)N1CCC1CCCCC1 | - | - | 0 | 0 | - | -
CN1CCc2ccccc2CC1=O | 0 | 0 | 0 | 20 | 0 | 0
COc1ccccc1NC(=S)N1CCc2cc(OC)c(OC)cc2C1 | 0 | 0 | 0 | 0 | - | -
Cc1ccc(-c2cc3nc(C)cc(N4CCN(C(=O)c5ccoc5)CC4)n3n2)cc1 | - | - | 0 | 0 | - | -
CCC(=O)Nc1ccc2c(c1)C(=O)N(C)[C@@H]1CC[C@@H](CC(=O)NCCN3CCCCC3)O[C@H]1CO2 | - | - | - | 21 | 0 | 0
NC(=S)N/N=C1\CC(c2ccc3c(c2)OCCO3)Oc2ccc(F)cc21 (configuration not stated) | 0 | 0 | 0 | 21 | 0 | 0
CSCCC(NC(=O)C1CCC(C)CC1)C(=O)Nc1ccc(NC(C)=O)cc1 (configuration not stated) | 0 | 0 | 0 | 0 | - | -
CC(C)c1ccc2c(c1)CC[C@H]1[C@](C)(CN)CCC[C@]21C | - | - | 0 | 21! | 21 | 0
CCOC(=O)[C@H]1[C@H]2COc3cc(OC)ccc3[C@@H]2N2C(=O)c3ccc(C)cc3NC(=O)[C@@]12C | - | 0 | 0 | 25 | 0 | 0
CC(=O)C(C(C)=O)C1(O)C(=O)c2ccccc2C1=O | 0 | 0 | 0 | 22 | 0 | 0
O=C1OCC/C1=C1/NCCNC1=O | - | - | 0 | 0 | - | -
COc1cc2c(c(OC)c1OC)[C@@]1(c3ccccc3)CCCC[C@H]1[C@@H]2NC(=O)C(F)(F)F | - | - | - | 0 | - | -

Screens from PubChem.
